Results filed as inconclusive are left out. The source made the active and inactive calls. Calls follow the shape of the dose curve; as a rule, active = well fitted curve in the direction sought with a large enough effect; inconclusive = small, poorly fitted or top-dose-only effect, or another doubt; inactive = no such curve, though single readings can be large or run the other way.
What follows are compounds tested on NanoLuc luciferase (engineered Oplophorus gracilirostris luciferase) (assay: Confirmatory Nanoluciferase (NLuc) qHTS assay for identification of artifact compounds.). Details: secreted NLuc in S16 cell medium, luminescence, 5 min; series mostly up to 39 µM.
Outline: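 Conditioned medium from NLuc-expressing S16 cells (diluted 1:55) as enzyme source; compounds 15 min at room temperature, then Nano-Glo substrate for 5 min. Luminescence normalized to no-enzyme and DMSO controls, fitted to 4-parameter Hill equation.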

Potency, inactive:
CCc1ccc2oc(C(=O)Nc3cc(Cl)ccc3OC)cc(=O)c2c1, C[C@H](CCC(=O)O)[C@H]1CCC2C3CC[C@@H]4C[C@H](O)CC[C@]4(C)C3CC[C@@]21C (stereo partly drawn), Cc1ccc(NC(=O)c2ncn(-c3ccccc3)n2)c(Cl)c1, O=C(Nc1ccc(-c2nc3ccccc3[nH]2)cc1)c1ccc(Cl)c(Cl)c1, O=C(Nc1noc2ccccc12)c1c(F)cccc1F, Cc1ccc(C(=O)Nc2onc3c2CCCC3)cc1, COc1ccc(OC(=O)c2nc(SCc3ccccc3F)ncc2Cl)cc1, OC[C@H]1O[C@@H](O[C@@H]2OC=C[C@H]3[C@H](O)[C@@H]4O[C@]4(CO)[C@@H]23)[C@H](O)[C@@H](O)[C@@H]1O, Cc1c(NC(=O)C(C)(C)C)cccc1-c1nc2ccccc2s1, Cc1ccc(-c2nnc(Nc3cccc(Br)c3)c3ccccc23)cc1S(=O)(=O)N1CCCCC1, COc1cc(O)c2c(c1)O[C@H](c1ccccc1)CC2=O, O=C(Nc1ccc(Cl)c(Cl)c1)Nc1ncc(-c2ccncc2)s1, COC(=O)C1=CO[C@@H](O[C@@H]2O[C@H](CO)[C@@H](O)[C@H](O)[C@H]2O)C2C(CO)=CCC12 (stereo partly drawn), CCOC(=O)C1CCN(C(=O)Cn2c(=O)oc3cc(S(=O)(=O)N4CCC(C)CC4)ccc32)CC1, Cc1ccc(-c2nc(=Nc3ccccc3)sn2-c2ccccc2)cc1, CCc1cccc(C)c1NC(=O)Cn1c(=O)n(-c2ccc(C)cc2)c(=O)c2c1cnn2C, COc1ccc(CC(=O)Nc2nc3c(s2)CCCC3)cc1, CCOc1ccccc1NC(=O)Cn1c(=O)n(CCCC(=O)NCc2ccc(C)cc2)c(=O)c2ccccc21, COc1ccc(C2Nc3ccccc3C(=O)N2Cc2ccccc2)cc1Oc1ccc(NC(C)=O)cc1 (stereo not drawn), CCSc1ncc(Cl)c(C(=O)Nc2c(C(=O)Nc3cccc(C)c3)oc3ccccc23)n1, Cc1ccc(CNc2ncnc3onc(-c4ccc(F)cc4)c23)cc1, Cc1cccc(-c2noc(-c3ccc(NCc4ccco4)c([N+](=O)[O-])c3)n2)c1, COc1ccc(CNC(=O)C(=O)NCC(c2ccco2)S(=O)(=O)c2ccc(C)cc2)cc1 (stereo not drawn), C[C@H](CCC(=O)O)[C@H]1CC[C@H]2[C@@H]3CC[C@@H]4C[C@H](O)CC[C@]4(C)[C@H]3CC[C@]12C, Cc1c(Cl)cccc1NC(=O)N1CCOc2ccccc21, N#Cc1cccc(-c2ccc(NC(=O)c3cccs3)cn2)c1, Cc1ccc(CSc2ncccc2C(=O)O)cc1, CCOc1ccccc1-n1nnc(-c2nc(-c3ccccc3)no2)c1N

Source: PubChem BioAssay AID1845224 (National Center for Advancing Translational Sciences (NCATS), 2023)
